This is an account of results in PubChem BioAssay (NCATS).

Records with an inconclusive call do not appear. Active and inactive are the calls of the source. The call rests on the fitted dose curve; in most records, active means well fitted cell-killing curve with a large enough effect; inconclusive means small, poorly fitted or top-dose-only effect; inactive means flat fitted curve, though single readings scatter.
Potency means the concentration at half of the fitted maximal effect.

The nature of one assay: Quantitative highthroughput screen to assess conditional lethalithy of NOMO1 cells grown in RPMI1640 with untreated serum (RPMI+s) (AID 1963876). Further: nearly all actives have a fitted effect of over 35% in size.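 On viability: 100% = DMSO wells and 0% = empty wells without cells.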 To be noted: NOMO1 AML cells in RPMI+serum, CellTiter-Glo viability, 48 h; series mostly up to 45.8 µM; viability: at the top concentration. In short, it runs like this: (§1)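 Each medium arm—HPLM with 10% dialyzed FBS, or RPMI1640 with 5 mM glucose and 10% untreated or dialyzed FBS—was screened against an 11-point, 3-fold compound titration for 48 h at 37 °C, with CellTiter-Glo luminescence as endpoint.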
The term viability denotes a read-out of living cells in per cent, often relative to untreated cells. For the compound `C=CC(=O)Nc1cccc(Oc2nc(Nc3ccc(N4CCN(C)CC4)cc3OC)ncc2Cl)c1`, the “viability” value was 67.2% (inactive).
With `CS(=O)(=O)CCNCc1ccc(-c2ccc3ncnc(Nc4ccc(OCc5cccc(F)c5)c(Cl)c4)c3c2)o1`, the Potency was 18.7 µM (active).
The same measure, in the same setting: to `CC(=O)OCCN1C(=O)c2c(C)nc3ccc(S(=O)(=O)N4CCOCC4)cc3c2C1=O` belongs 0.264 µM (active).
Take `Cc1ccc(C(=O)N(CCCN)[C@@H](c2oc3cc(Cl)ccc3c(=O)c2Cc2ccccc2)C(C)C)cc1`: the “viability” value is 5.45% (inactive).
Turning to `CC(C)(S)[C@@H](N)C(=O)O`, the “viability” value was 95.1% (inactive).
With `NC1(C(=O)N[C@@H](CCO)c2ccc(Cl)cc2)CCN(c2ncnc3[nH]ccc23)CC1`, the Potency was 10.5 µM (active).
As for `COc1cc(C(C)C)c2c(c1)S(=O)(=O)N(COc1cc(=O)n3cccc(OCCN4CCCCC4)c3n1)C2=O`, the “viability” value was 96.1% (inactive).
With `CC1(C)[C@H](C(=O)O)N2C(=O)C[C@H]2S1(=O)=O`, the Potency is 8.33 µM (active).
For `C#Cc1cccc(Nc2ncnc3cc(OCCOC)c(OCCOC)cc23)c1`, the “viability” value is 90.8% (inactive).
As for `COc1cc2c(cc1-c1c(C)noc1C)ncc1[nH]c(=O)n([C@H](C)c3ccccn3)c12`, the Potency was 3.32 µM (active).
Consider `Cn1c(NCCN(CCO)CCCc2ccc([N+](=O)[O-])cc2)cc(=O)n(C)c1=O`, for which the “viability” value is 90.3% (inactive).
Consider `CN1CCC(=C2c3ccccc3CCc3sccc32)CC1`, for which the “viability” value is 98.3% (inactive).
`CCOc1cc(N2CCC(O)CC2)ccc1Nc1ncc2c(n1)N(C)c1ccccc1C(=O)N2C`: the Potency is 0.332 µM (active).
In the case of `CCOc1ccc(Nc2nc(-c3c(C)nc4ccccn34)cs2)cc1`, the Potency was 0.0833 µM (active).
Same read-out and setting: to `c1cncc(CN2CCC(n3ncc4c(N5CCOCC5)nc(-c5ccc6[nH]ccc6c5)nc43)CC2)c1` belongs 16.6 µM (active).
Regarding `NCC(=O)Nc1ccc(-n2nc(C(F)(F)F)cc2-c2ccc3c(ccc4ccccc43)c2)cc1`, the “viability” value was 104% (inactive).
The same measure, in the same setting: the figure for `CCc1nc(N)nc(N)c1-c1ccc(Cl)cc1` is 98.9% (inactive).
In the case of `CC(C)(O)c1cc2nc(-c3cnc(N)nc3)nc(N3CCOCC3)c2s1`, the Potency is 1.87 µM (active).
With `CCCCCNC(=O)N1CCC(CN(Cc2ccc(Cl)cc2)Cc2ccc([N+](=O)[O-])s2)C1` (centres undefined), the “viability” value was 92.8% (inactive).
On the same count and under the same terms, the figure for `Cc1cccc(-c2[nH]c(C(C)(C)C)nc2-c2ccc3nccnc3c2)n1` is 97.8% (inactive); for `Nc1ccc(C(=O)Nc2cccc(-c3nc(N4CCOCC4)c4oc5ncccc5c4n3)c2)cn1` it is 90.6% (inactive).
With `CN1CCN(c2ncc(-c3cc(Cl)cc(Cl)c3Cl)c(N)n2)CC1`, the Potency is 0.332 µM (active).
Turning to `CC(C)Nc1cc(-c2c[nH]c(C(=O)N[C@H](CO)c3cccc(Cl)c3)c2)c(Cl)cn1`, the Potency was 14.8 µM (active).
Still for that read-out and setting: to `N#Cc1c(NC(=O)c2cccc3ccccc23)sc2c1CCCC2` belongs 0.935 µM (active).
In the case of `CCn1nnc2c(N3CCOCC3)nc(-c3ccc(NC(=O)Nc4ccc(C(=O)N5CCN(C)CC5)cc4)cc3)nc21`, the “viability” value was 68.6% (inactive).
Still for that read-out and setting: the figure for `CC1=C[C@@H]2[C@@H]([C@@H](O)C[C@@]3(C)[C@H]2C[C@@H](C)[C@]3(O)C(=O)CO)[C@@]2(C)Cc3cnn(-c4ccccc4)c3C=C12` is 99.6% (inactive).
Consider `O=C(NC[C@H](O)CO)c1ccncc1Nc1ccc(I)cc1F`, for which the Potency is 0.469 µM (active).
In the case of `Cc1cnc(C(=O)NCCc2ccc(S(=O)(=O)NC(=O)NC3CCCCC3)cc2)cn1`, the “viability” value was 86.8% (inactive).
Turning to `Cc1cc(C(=O)N2CCN(c3cccc(Cl)c3)CC2)n(-c2ccccc2)n1`, the Potency was 7.43 µM (active).
As for `COc1cc2ncnc(Nc3ccc(F)c(Cl)c3)c2cc1OCCCN1CCOCC1`, the “viability” value was 91.4% [at 92.2 µM] (inactive).
Same read-out and setting: the figure for `Cc1ccc(S(=O)(=O)OCC(=O)Nc2ccc(C(=O)O)c(O)c2)cc1` is 78.3% (inactive); for `O=C(c1ccc(OCCN2CCCCC2)cc1)c1c(-c2ccc(O)cc2)sc2cc(O)ccc12` it is 92.2% (inactive).
`Cc1cn(-c2cc(NC(=O)c3ccc(C)c(Nc4nccc(-c5cccnc5)n4)c3)cc(C(F)(F)F)c2)cn1`: the Potency was 0.935 µM (active).
Consider `CC(C)C(=O)Nc1ncc(-c2cc(C(F)F)nn2-c2c(Cl)cccc2Cl)s1`, for which the “viability” value is 85% (inactive).
On the same count and under the same terms, the figure for `CNC1CCC(N(Cc2cccc(-c3ccncc3)c2)C(=O)c2sc3c(F)ccc(F)c3c2Cl)CC1` (centres undefined) is 79.3% (inactive).
Regarding `CCC[C@H](N[C@@H](C)C(=O)N1[C@@H]2CCCC[C@H]2C[C@H]1C(=O)O)C(=O)OCC`, the Potency is 13.2 µM (active).
The same measure, in the same setting: the figure for `CNC(=O)Nc1ccc(-c2nc(N3CC4CCC(C3)O4)c3cnn(C4CCC5(CC4)OCCO5)c3n2)cc1` is 0.059 µM (active).

The next assay is described as follows: Quantitative highthroughput screen to assess conditional lethalithy of NOMO1 cells grown in RPMI1640 with dialyzed fetal bovine serum (RPMI+ds) (AID 1963877). Further: nearly all actives have a fitted effect of over 30% in size.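 On viability: 100% = DMSO control wells and 0% = empty wells.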 To be noted: NOMO1 in RPMI+dialyzed FBS viability, ATP luminescence, 48 h; series mostly up to 45.8 µM; viability: at the top concentration. In outline:
as §1
Take `CN(C)c1ccc(C(=O)NCCCCCCC(=O)NO)cc1`: the Potency was 2.35 µM (active).
Turning to `NC(=O)N1CCC(CC(=O)N2CCC([C@H]3c4ncc(Br)cc4CCc4cc(Cl)cc(Br)c43)CC2)CC1`, the “viability” value was 73% (inactive).
With `O=C(Nc1ncc(SCCN2CCCC2)s1)[C@]1(c2ccc(S(=O)(=O)C3CC3)cc2)C[C@@H]1C1CCCCC1`, the Potency was 23.5 µM (active).

The next assay is described as follows: Quantitative highthroughput screen to assess conditional lethalithy of P12 Ichikawa cells grown in Human Plasma-Like Medium with dialyzed fetal bovine serum (HPLM+ds) (AID 1963879). Further: nearly all actives have a fitted effect of over 35% in size. To be noted: ATP luminescence, 48 h; Potency: viability; series mostly up to 45.8 µM; viability: at the top concentration. In short, it runs like this:
as §1
Take `CS(=O)(=O)CCNCc1ccc(-c2ccc3ncnc(Nc4ccc(OCc5cccc(F)c5)c(Cl)c4)c3c2)o1`: the “viability” value is 78.4% (inactive).
With `CC(=O)OCCN1C(=O)c2c(C)nc3ccc(S(=O)(=O)N4CCOCC4)cc3c2C1=O`, the Potency is 2.64 µM (active).
As for `CC(C)(S)[C@@H](N)C(=O)O`, the “viability” value is 93.8% (inactive).
On the same count and under the same terms, the figure for `COc1cc(C(C)C)c2c(c1)S(=O)(=O)N(COc1cc(=O)n3cccc(OCCN4CCCCC4)c3n1)C2=O` is 93.3% (inactive); for `CC1(C)[C@H](C(=O)O)N2C(=O)C[C@H]2S1(=O)=O` it is 92.4% (inactive).
With `COc1cc2c(cc1-c1c(C)noc1C)ncc1[nH]c(=O)n([C@H](C)c3ccccn3)c12`, the Potency was 5.9 µM (active).
Regarding `CN1CCC(=C2c3ccccc3CCc3sccc32)CC1`, the “viability” value is 78% (inactive).
For the compound `CCOc1cc(N2CCC(O)CC2)ccc1Nc1ncc2c(n1)N(C)c1ccccc1C(=O)N2C`, the Potency was 2.09 µM (active).
The same measure, in the same setting: to `CCOc1ccc(Nc2nc(-c3c(C)nc4ccccn34)cs2)cc1` belongs 0.0469 µM (active); to `NCC(=O)Nc1ccc(-n2nc(C(F)(F)F)cc2-c2ccc3c(ccc4ccccc43)c2)cc1`, 2.96 µM (active); to `CN(C)c1ccc(C(=O)NCCCCCCC(=O)NO)cc1`, 1.48 µM (active).
The same measure, in the same setting: to `CCc1nc(N)nc(N)c1-c1ccc(Cl)cc1` belongs 1.87 µM (active).
Consider `CCCCCNC(=O)N1CCC(CN(Cc2ccc(Cl)cc2)Cc2ccc([N+](=O)[O-])s2)C1` (centres undefined), for which the “viability” value is 82.7% (inactive).
With `CN1CCN(c2ncc(-c3cc(Cl)cc(Cl)c3Cl)c(N)n2)CC1`, the Potency is 2.64 µM (active).
On the same count and under the same terms, the figure for `N#Cc1c(NC(=O)c2cccc3ccccc23)sc2c1CCCC2` is 0.59 µM (active).
Consider `O=C(NC[C@H](O)CO)c1ccncc1Nc1ccc(I)cc1F`, for which the “viability” value is 76.8% (inactive).
`Cc1ccc(S(=O)(=O)OCC(=O)Nc2ccc(C(=O)O)c(O)c2)cc1`: the Potency is 23.5 µM (active).
Consider `Cc1cn(-c2cc(NC(=O)c3ccc(C)c(Nc4nccc(-c5cccnc5)n4)c3)cc(C(F)(F)F)c2)cn1`, for which the Potency is 0.935 µM (active).
With `CCC[C@H](N[C@@H](C)C(=O)N1[C@@H]2CCCC[C@H]2C[C@H]1C(=O)O)C(=O)OCC`, the “viability” value was 84.2% (inactive).
